Data as given in PubChem BioAssay (NCATS).
Values joined by “and” are separate entries in the source; they are usually repeats but may differ in a detail not shown here. Identical values can stand only once. Records with an inconclusive call do not appear. Where a call stands in place of a potency, no number is given. A number with no mark means an inactive call. Active and inactive are the calls of the source. The call rests on the fitted dose curve; in most records, active means well fitted inhibition curve with a large enough effect; inconclusive means small, poorly fitted or top-dose-only effect; inactive means flat fitted curve, though single readings scatter.

Experiments:
HB3 = experiment: qHTS profiling for inhibitors of Plasmodium falciparum proliferation (AID 504749); conditions: P. falciparum in erythrocytes, SYBR Green DNA, 72 h; series mostly up to 28.7 µM
Method in brief: (§1)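 P. falciparum-infected erythrocytes (0.3% parasitemia, 2.5% hematocrit) incubated with compound 72 h at 37 C, 5% CO2. Parasite DNA detected by SYBR Green after lysis, overnight at room temperature; normalised to 0.29 uM artemisinin and DMSO.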

ICS = experiment: as above; conditions: P. falciparum in erythrocytes, SYBR Green DNA, 72 h; series mostly up to 28.7 µM
Method in brief: as §1

JCK = experiment: as above; conditions: P. falciparum in erythrocytes, SYBR Green DNA, 72 h; series mostly up to 28.7 µM
Method in brief: as §1

N140 = experiment: as above; conditions: P. falciparum in erythrocytes, SYBR Green DNA, 72 h; series mostly up to 28.7 µM
Method in brief: as §1

PC15 = experiment: as above; conditions: P. falciparum in erythrocytes, SYBR Green DNA, 72 h; series mostly up to 28.7 µM
Method in brief: as §1

PC49 = experiment: as above; conditions: P. falciparum in erythrocytes, SYBR Green DNA, 72 h; series mostly up to 28.7 µM
Method in brief: as §1

SC27B = experiment: as above; conditions: P. falciparum in erythrocytes, SYBR Green DNA, 72 h; series mostly up to 28.7 µM
Method in brief: as §1

CRL-7250 = normal cell line; experiment: Cytotoxic Profiling of Annotated Libraries Using Quantitative High-Throughput Screening (AID 1296008); conditions: Five cell lines viability, CellTiter-Glo ATP luminescence, 48-72 h; max response: hits give low values
Method in brief: (§2)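 Cells exposed to compounds for 48 or 72 hr at 37 degrees Celsius. Viability read as ATP-coupled luminescence with CellTiter-Glo after 10 min at room temperature.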

HEK293 = experiment: as above; conditions: Five cell lines viability, CellTiter-Glo ATP luminescence, 48-72 h; max response: hits give low values
Method in brief: as §2

HaCat = experiment: as above; conditions: Five cell lines viability, CellTiter-Glo ATP luminescence, 48-72 h; max response: hits give low values
Method in brief: as §2

KB-3-1 = experiment: as above; conditions: Five cell lines viability, CellTiter-Glo ATP luminescence, 48-72 h; max response: hits give low values
Method in brief: as §2

P94_40 = experiment: qHTS profiling for inhibitors of Plasmodium falciparum proliferation (AID 504749); conditions: P. falciparum in erythrocytes, SYBR Green DNA, 72 h; series mostly up to 28.7 µM
Method in brief: as §1

TAB109 = experiment: as above; conditions: P. falciparum in erythrocytes, SYBR Green DNA, 72 h; series mostly up to 28.7 µM
Method in brief: as §1

TAB113 = experiment: as above; conditions: P. falciparum in erythrocytes, SYBR Green DNA, 72 h; series mostly up to 28.7 µM
Method in brief: as §1

W2 = experiment: as above; conditions: P. falciparum in erythrocytes, SYBR Green DNA, 72 h; series mostly up to 28.7 µM
Method in brief: as §1

GB4 = experiment: as above; conditions: P. falciparum in erythrocytes, SYBR Green DNA, 72 h; series mostly up to 28.7 µM
Method in brief: as §1

P93_24 = experiment: as above; conditions: P. falciparum in erythrocytes, SYBR Green DNA, 72 h; series mostly up to 28.7 µM
Method in brief: as §1

PAD = experiment: as above; conditions: P. falciparum in erythrocytes, SYBR Green DNA, 72 h; series mostly up to 28.7 µM
Method in brief: as §1

PC26 = experiment: as above; conditions: P. falciparum in erythrocytes, SYBR Green DNA, 72 h; series mostly up to 28.7 µM
Method in brief: as §1

TAB165 = experiment: as above; conditions: P. falciparum in erythrocytes, SYBR Green DNA, 72 h; series mostly up to 28.7 µM
Method in brief: as §1
Further: nearly all actives have a fitted effect of over 60% in size.
Potency means the concentration at half of the fitted maximal effect.

Question: With CC(=O)O[C@]1(C(C)=O)CC[C@H]2[C@@H]3C=C(Cl)C4=CC(=O)[C@@H]5C[C@@H]5[C@]4(C)[C@H]3CC[C@@]21C as the compound, how does the Potency (HB3) read?
Answer: The Potency was “inactive”.

Question: And the Potency (ICS)?
Answer: The Potency was 12.6 µM (active).

Question: And the outcome (JCK)?
Answer: The outcome was “inactive”.

Question: What about the Potency (N140) of the same compound?
Answer: Its Potency is “inactive”.

Question: And the outcome (PC15)?
Answer: The outcome was “inactive”.

Question: And the outcome (PC49)?
Answer: Its outcome is “inactive”.

Question: And the Potency (SC27B)?
Answer: The Potency was “inactive”.

Question: And the max response (CRL-7250)?
Answer: The max response was -14.7% and -0.0221%.

Question: What about the Potency (HEK293) of the same compound?
Answer: The Potency was 13 µM (active).

Question: And the max response (HaCat)?
Answer: Its max response is 4.62% and -21.2%.

Question: And the max response (KB-3-1)?
Answer: Its max response is 2.19% and -8.34%.

Question: CC1(C)S[C@H]2[C@H](NC(=O)[C@@H](N)c3ccc(O)cc3)C(=O)N2[C@@H]1C(=O)O was tested. Which outcome (CRL-7250) did it give?
Answer: Its outcome is “inactive”.

Question: What about the outcome (HaCat) of the same compound?
Answer: Its outcome is “inactive”.

Question: What about the outcome (KB-3-1) of the same compound?
Answer: Its outcome is “inactive”.

Question: O=C1Nc2ccc(Cl)cc2C(C#CC2CC2)(C(F)(F)F)O1 (stereo not given) was tested. Which Potency (HB3) did it give?
Answer: Its Potency is “inactive”.

Question: And the outcome (JCK)?
Answer: The outcome was “inactive”.

Question: What about the Potency (N140) of the same compound?
Answer: Its Potency is “inactive”.

Question: What about the Potency (P94_40) of the same compound?
Answer: Its Potency is “inactive”.

Question: What about the outcome (PC49) of the same compound?
Answer: The outcome was “inactive”.

Question: And the Potency (SC27B)?
Answer: Its Potency is “inactive”.

Question: And the outcome (TAB109)?
Answer: The outcome was “inactive”.

Question: And the Potency (TAB113)?
Answer: The Potency was “inactive”.

Question: And the Potency (W2)?
Answer: The Potency was “inactive”.

Question: What about the max response (CRL-7250) of the same compound?
Answer: The max response was -18.6%.

Question: What about the max response (HEK293) of the same compound?
Answer: Its max response is -29.6%.

Question: And the outcome (HaCat)?
Answer: Its outcome is “inactive”.

Question: And the max response (KB-3-1)?
Answer: The max response was -17.5%.

Question: How did the max response (CRL-7250) turn out when O=C(O)C=Cc1ccc(O)c(O)c1 was run?
Answer: The max response was -10.7%.

Question: And the max response (HaCat)?
Answer: The max response was -23.4%.

Question: What about the max response (KB-3-1) of the same compound?
Answer: The max response was 6.69%.

Question: Which results are given for CON=C(C(=O)N[C@@H]1C(=O)N2C(C(=O)OCOC(=O)C(C)(C)C)=C(C=Cc3scnc3C)CS[C@H]12)c1csc(N)n1?
Answer: outcome (CRL-7250): inactive; outcome (HaCat): inactive; max response (KB-3-1): 0.86%

Question: For CN(C)Cc1cccc(N=C(c2ccccc2)c2c(O)[nH]c3cc(C(=O)N(C)C)ccc23)c1, which Potency (CRL-7250) is on record?
Answer: The Potency was 20.9 µM (active).

Question: What about the max response (HaCat) of the same compound?
Answer: The max response was -49.2%.

Question: What about the max response (KB-3-1) of the same compound?
Answer: The max response was -15%.

Question: For CCCCCNC(=O)N1CCC(CN(Cc2ccc(Cl)cc2)Cc2ccc([N+](=O)[O-])s2)C1 (stereo not given), which max response (CRL-7250) is on record?
Answer: Its max response is -21%.

Question: What about the max response (HaCat) of the same compound?
Answer: The max response was 2.36%.

Question: Which max response (CRL-7250) does the source give for O=C(Nc1ccccc1Br)N[C@@H]1CCN(c2ccc(C(F)(F)F)cn2)C1 here?
Answer: The max response was -5.42%.

Question: And the max response (HaCat)?
Answer: Its max response is 4.65%.

Question: For CC(=O)N[C@@H](CS)C(=O)O, which Potency (GB4) is on record?
Answer: The Potency was “inactive”.

Question: And the Potency (HB3)?
Answer: Its Potency is “inactive”.

Question: What about the Potency (ICS) of the same compound?
Answer: The Potency was “inactive”.

Question: And the outcome (JCK)?
Answer: The outcome was “inactive”.

Question: And the Potency (N140)?
Answer: The Potency was “inactive”.

Question: What about the outcome (P93_24) of the same compound?
Answer: Its outcome is “inactive”.

Question: What about the Potency (P94_40) of the same compound?
Answer: The Potency was “inactive”.

Question: What about the outcome (PAD) of the same compound?
Answer: The outcome was “inactive”.

Question: And the outcome (PC15)?
Answer: The outcome was “inactive”.

Question: What about the Potency (PC26) of the same compound?
Answer: Its Potency is “inactive”.

Question: What about the outcome (PC49) of the same compound?
Answer: The outcome was “inactive”.

Question: And the Potency (SC27B)?
Answer: The Potency was “inactive”.

Question: What about the outcome (TAB109) of the same compound?
Answer: Its outcome is “inactive”.

Question: And the Potency (TAB113)?
Answer: Its Potency is “inactive”.

Question: What about the Potency (TAB165) of the same compound?
Answer: Its Potency is “inactive”.

Question: And the Potency (W2)?
Answer: Its Potency is “inactive”.

Question: And the max response (CRL-7250)?
Answer: Its max response is -25.8%.

Question: What about the outcome (HEK293) of the same compound?
Answer: The outcome was “inactive”.

Question: And the max response (HaCat)?
Answer: The max response was -16.4%.

Question: And the max response (KB-3-1)?
Answer: The max response was 0.129%.
